# KCNQ2 block: inhibitors of rat KCNQ2 potassium channel | CHO-K1 KCNQ2, FluxOR thallium flux, 20 min; active compounds read low | B-score at 10 µM | 310,000 tested, 1.1% active | AID 2156;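 active means fluorescence ratio B-score at most minus 3 library SDs, with starting brightness B-score within 2 library SDs, cut at about -5.5 in these data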
# KCNQ2 enhance: KCNQ2 (rat) channel potentiation. O88943. CHO-K1 KCNQ2, FluxOR thallium flux fluorescence; active compounds read high. B-score at 10 µM. 310,000 tested, 0.54% active;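 active means fluorescence ratio B-score at least 3 SD of library B-scores, with initial fluorescence B-score within 3 of them, cut at about 5.3 in these data; same plate scores as AID 2156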;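 further: B-score of peak minus minimum over baseline fluorescence ratio after K+ and Tl+ stimulus; positive B-score means potentiation of KCNQ2 with more thallium influx and brighter signal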
# Kir21 conf inh: confirmation of mouse Kir2.1 potassium channel inhibitors; 2,300 tested, 41% active; AID 2032; Tl flux remaining, % of negative control (active compounds read low), % at 10 µM; shares compounds with KCNQ2 enhance; Kir2.1-expressing cells, FluxOR thallium flux fluorescence; active compounds read low;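 active means Primary-screen hit whose thallium flux fell at least 3 control SD below untreated wells in both duplicates, with normal baseline fluorescence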
# HEK293 ctr: parental HEK293 activity in Kir2.1 inhibitor counter-screen; FluxOR signal as % of negative control (100 = no effect), % at 10 µM; 2,300 tested, 19% active; shares compounds with KCNQ2 enhance; parental HEK293 cells, FluxOR thallium flux fluorescence; 0% = unstimulated blank wells;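 active means dye signal at least 3 control SD above or below untreated wells in both duplicates, raw fluorescence within 3, either direction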;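 further: percent is based on the flux ratio of peak minus minimum fluorescence over baseline F0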
# CHO-K1 ctr: alters thallium flux in parental CHO-K1 cells, KCNQ2 counter-screen; shares compounds with KCNQ2 enhance; FluxOR thallium flux fluorescence; zero = vehicle mean+3SD, 100% = vehicle-minus-blank window; activity increase over 3SD of controls, % at 10 µM; 1,200 tested, 43% active; AID 2282;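 active means signal rise of at least 3 SD above the untreated control mean, in both duplicate wells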;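 further: counter screen of KCNQ2 potentiator hits so any rise reflects channel-independent effects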
# KCNQ1 sel pot: human KCNQ1 counter-target activity of KCNQ2 potentiators. CHO KCNQ1 stable, FluxOR thallium flux fluorescence; beyond 3SD, as % of vehicle-control signal. 1,200 tested, 28% active. activation over 3SD threshold, % at 10 µM. AID 2283. shares compounds with KCNQ2 enhance;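 active means fluorescence ratio rise of at least 3 SD of vehicle wells above their mean, in both replicate wells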
# KCNQ2 pot conf: rat KCNQ2 channel potentiator confirmation | shares compounds with KCNQ2 enhance | CHO-KCNQ2 cells, FluxOR thallium flux fluorescence | potentiation, less the hit threshold, % at 10 µM | 1,200 tested, 68% active;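 active means fluorescence ratio rising 3 SD or more over the vehicle control mean in both replicates, plus primary screen hit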;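 further: peak minus minimum thallium fluorescence divided by baseline after K/Tl stimulus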
# Kir21 spec: mouse Kir2.1 off-target activity of KCNQ2 potentiators; shares compounds with KCNQ2 enhance; HEK293 Kir2.1, FluxOR thallium flux fluorescence; activity over 3SD threshold, % at 10 µM; 1,200 tested, 2% active; AID 2345;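 active means fluorescence ratio rise of at least 3 SD above the vehicle-control mean, seen in both replicates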
# KCNQ2 W236L MoA: KCNQ2 potentiators acting on retigabine-insensitive rat KCNQ2 W236L mutant; shares compounds with KCNQ2 enhance; CHO KCNQ2-W236L, automated patch clamp current; 940 tested, 10% active; AID 2558; current increase over 3SD of negative controls (%), active compounds read high, % at 25 µM;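 active means current increase at least 3 SD of the untreated controls above them in both duplicate recordings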
# Numbers stand for hits; 0 = inactive; - = no result given; ! = not confirmed by another sample. An excerpt weighted towards active compounds, which were near 1.6% of everything screened.
SMILES,KCNQ2 block,KCNQ2 enhance,Kir21 conf inh,HEK293 ctr,others
COc1ccccc1OCC(=O)Nc1ccccc1C(=O)N1CCCC1,0,0,-,-,
Cc1[nH]c(-c2ccccn2)nc(=S)c1Cl,0,11,0,298%,CHO-K1 ctr=0;KCNQ1 sel pot=0;KCNQ2 pot conf=42;Kir21 spec=0;KCNQ2 W236L MoA=0
CC1Sc2ccc(S(=O)(=O)CCC(=O)Nc3cc(F)ccc3F)cc2NC1=O (configuration not stated),0,-,-,-,
CCCN(CCC)C(=S)NC(=O)c1ccc(Cl)cc1Cl,0,15.6,0,394.5%,CHO-K1 ctr=0;KCNQ1 sel pot=0;KCNQ2 pot conf=67.4;Kir21 spec=0;KCNQ2 W236L MoA=0
Cc1ccsc1/C=N/NC(=O)Cc1ccc(Cl)cc1,0,-,-,-,
Cc1ccc(S(=O)(=O)c2c(N)n(NC(=O)c3ccccc3C)c3nc4ccccc4nc23)cc1,0,0,0,0,CHO-K1 ctr=98.1;KCNQ1 sel pot=0;KCNQ2 pot conf=0;Kir21 spec=0;KCNQ2 W236L MoA=0
Cc1onc(-c2ccccc2Cl)c1C(=O)OCC(=O)Nc1ccc2c(c1)OCO2,0,8,0,0,CHO-K1 ctr=3.4;KCNQ1 sel pot=0.5;KCNQ2 pot conf=0;Kir21 spec=0;KCNQ2 W236L MoA=0
Oc1[nH]c2ccccc2c1N=Nc1nncc2ccccc12,0,0,-,-,
COc1ccc(NC(=O)C(OC(=O)c2cnc(C)cn2)c2ccccc2)cc1Cl (configuration not stated),0,-,-,-,
Cc1ccc(S(=O)(=O)NCCC(=O)Nc2cccc(Cl)c2)cc1,0,-,-,-,
CC(=O)Nc1ccc(NCc2ccc(C)s2)cc1,0,0,-,-,
CC(=O)N1CC(C)Sc2ccc(S(=O)(=O)NCc3ccccc3Cl)cc21 (configuration not stated),0,-,75.0%,0,
Cc1cccc(CN2CCc3c(OCC(=O)N4CCCc5ccccc54)cccc3C2=O)c1,0,-,-,-,
Cc1cnc(C(=O)OCC(=O)NC(=O)c2ccccc2)cn1,0,-,-,-,
Cc1ccc([N+](=O)[O-])cc1-c1ccc(/C=N/NC(=O)CN2CCOCC2)o1,0,0,-,-,
CC(C)OC(=O)/C(=C\c1cccc2ccccc12)NC(=O)c1ccccc1,0,-,-,-,
O=C(Nc1nc2c(F)cc(F)cc2s1)C1CCN(C(=O)c2ccc(F)cc2)CC1,0,-,-,-,
Cn1c(CNC(=O)c2ccc(F)cc2)cc2ccccc21,0,6.5,0,0,CHO-K1 ctr=0;KCNQ1 sel pot=78;KCNQ2 pot conf=0;Kir21 spec=0;KCNQ2 W236L MoA=0
CCn1c(C)c(C2=CCN(S(=O)(=O)c3ccc(C)cc3)CC2)c2ccccc21,0,-,-,-,
CSCCCNC(=O)c1ccc(OC2CCN(CCc3ccccc3)CC2)cc1,0,-,-,-,
COC(=O)c1ccc(OC)c(CSc2nnc(COc3ccc(OC)cc3)o2)c1,0,-,-,-,
COc1ccc(Br)cc1S(=O)(=O)N1CC(C)OC(C)C1 (configuration not stated),0,0,56%,0,
CC1CCc2c(sc3ncnc(SCC(=O)Nc4ccc(C(=O)O)cc4)c23)C1 (configuration not stated),0,0,-,-,
Cc1ccc(-n2[nH]c(C)c(C=Nc3ccc(C)cn3)c2=O)cc1,0,0,-,-,
COCCNc1c2c(nc3c(-c4ccccc4)c(C)nn13)CCCC2,0,-,-,-,
SMILES,KCNQ2 block,KCNQ2 enhance,Kir21 conf inh,HEK293 ctr,others
O=c1ccsn1Cc1ccccc1,0,5.65,-,-,CHO-K1 ctr=0;KCNQ1 sel pot=0;KCNQ2 pot conf=0;Kir21 spec=0
CNC(=O)c1ncnnc1N(C)C(=O)NCc1ccccc1,0,9.8,0,0,CHO-K1 ctr=0.9;KCNQ1 sel pot=0;KCNQ2 pot conf=0;Kir21 spec=0
Cc1cccc(-c2cc(C(=O)NCc3ccccn3)c3ccccc3n2)c1,0,-,-,-,
CC(C)NC(=O)c1ccc2c(=O)n(C3CCCC3)c(=S)[nH]c2c1,0,0,-,-,
NS(=O)(=O)c1ccc(NC(=O)c2cc(Cl)ccc2Cl)cc1,0,-,-,-,
CCc1ccccc1NC(=O)C1CC(c2ccc(OC)cc2)=NO1 (configuration not stated),0,-,-,-,
COc1cccc(NC(=O)c2csc3c2CCCC3)c1,0,8,0,0,CHO-K1 ctr=0;KCNQ1 sel pot=0;KCNQ2 pot conf=1.2;Kir21 spec=0;KCNQ2 W236L MoA=0
O=C(Nc1cc([N+](=O)[O-])ccc1N1CCCC1)c1ccco1,0,-,-,-,
N=c1c2c(-c3ccccc3)c(-c3ccccc3)n(Cc3ccco3)c2ncn1Cc1ccco1,-6.9,0,54%,0,
COc1ccc(C(=O)C2CCCN(C/C=C/c3ccccc3OC)C2)c(OC)c1 (configuration not stated),0,-,-,-,
CCOC(=O)N1CCN(C(=O)COc2ccc3ccccc3c2Br)CC1,0,8.7,0,0,CHO-K1 ctr=13;KCNQ1 sel pot=18;KCNQ2 pot conf=11;Kir21 spec=0;KCNQ2 W236L MoA=0
CS(=O)(=O)N(CC(=O)N1CCc2ccccc2C1)Cc1ccc(F)cc1,0,-,-,-,
O=C(Nc1ccccc1Oc1cccnc1)C1CCCN(Cc2cccc(Cl)c2)C1 (configuration not stated),0,-,-,-,
Cc1ccc(Nc2cc(C)nc(NCc3ccccc3)n2)cc1,0,-,-,-,
CCN1CCc2c(C#N)c(N3CCCCC3)nc(N3CCOCC3)c2C1,0,-,-,-,
O=C(NN=C(Cc1ccccc1)Cc1ccccc1)c1ccccc1O,0,0,-,-,
COc1ccc(OCC(O)Cn2c(=N)n(Cc3ccccc3)c3ccccc32)cc1 (configuration not stated),0,-,45.5%,0,
COc1cccc(OC)c1C(=O)NC(=S)Nc1ccc2oc(-c3ccncc3)nc2c1,0,0,-,-,
Fc1ccc([C@@H]2CCNC[C@H]2COc2ccc3c(c2)OCO3)cc1,-6.01!,0,34.5%,0,
O=[N+]([O-])c1cccnc1SCc1ccccc1,0,0,-,-,
CC(C)n1cc(NC(=O)c2cc(-c3ccccc3)on2)cn1,0,12.1,0,214.0%,CHO-K1 ctr=13.7;KCNQ1 sel pot=0;KCNQ2 pot conf=11.2;Kir21 spec=0;KCNQ2 W236L MoA=0
COc1ccc(CNCc2ccc3ccccc3c2)c(OC)c1,0,0,24.5%,0,
CCOc1cc(CNCc2ccccc2)ccc1OCc1ccc(Cl)cc1,0,-,-,-,
CC(Sc1ccc(Cl)cc1)C(=O)NCc1ccc2c(c1)OCO2 (configuration not stated),0,7.7,0,0,CHO-K1 ctr=81;KCNQ1 sel pot=14;KCNQ2 pot conf=3.7;Kir21 spec=0;KCNQ2 W236L MoA=0
O=C(NC1CCCC1)C(c1ccc(O)cc1)N(CC1CCCO1)C(=O)C1COc2ccccc2O1 (configuration not stated),0,-,-,-,
CCOc1cc(CNC(C)(C)CO)cc(Br)c1OCc1ccc(Cl)cc1Cl,-7.7,0,22%,0,
CCOC(=O)c1ccc(NC(=O)NCc2ccn(CC)n2)cc1,0,0,-,-,
CCCCCCCNC(=O)C1(CC2CC(c3cccc(Br)c3)=NO2)CCN(C(=O)c2ccccc2)CC1 (configuration not stated),0,-,-,-,
CCCCOc1ccc(Br)cc1/C(C)=N/NC1=NCCN1,0,-,0,0,
